Rows were chosen to be rich in hits. Some 7% of all compounds tested hit in one or more screens of this group.
ATXN viability: cell viability loss in ATXN counter-screen | 400,000 compounds, 0.49% hits | Potency, µM (doses to about 56.7 µM), hits mostly cytotoxic | S2 cells (HEK-293 line with an ATXN2-luciferase reporter) viability, CellTiter-Fluor protease fluorescence, 24 h; also: potency is read from the fitted curve at half-maximal effect; nearly all actives have a fitted effect of over 40% in size
a7 integrin act: activators of alpha7 integrin expression for muscular dystrophy; Potency, µM (highest dose often 38.3 µM), for the others: top-dose activation, usual class: activators; 350,000 compounds, 0.064% hits; alpha7betagal myoblasts, beta-gal FDG fluorescence, 48 h;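 also: potency is read from the fitted curve at half-maximal effect; 100% = response of the positive control SU9516; nearly all actives have a fitted effect of over 60% in size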
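Alpha7betagal+/- myoblasts (passage 13) were plated 16-24 hr, then exposed to compounds (1:260 dilution of DMSO stock) for 48 hours at 37C. After MPER lysis, β-galactosidase reporter activity was read as FDG fluorescence (ex 480/em 540) after 30 minutes.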
D3 ag: D3 dopamine receptor (human) agonism; P35462; 410,000 compounds, 0.58% hits; D3R DiscoveRx beta-arrestin cells, luminescence, 90 min; max activation, %; in the data active = max activation above about 30%; also: 0% is about no effect
Target sequence (P35462 whole entry, looked up): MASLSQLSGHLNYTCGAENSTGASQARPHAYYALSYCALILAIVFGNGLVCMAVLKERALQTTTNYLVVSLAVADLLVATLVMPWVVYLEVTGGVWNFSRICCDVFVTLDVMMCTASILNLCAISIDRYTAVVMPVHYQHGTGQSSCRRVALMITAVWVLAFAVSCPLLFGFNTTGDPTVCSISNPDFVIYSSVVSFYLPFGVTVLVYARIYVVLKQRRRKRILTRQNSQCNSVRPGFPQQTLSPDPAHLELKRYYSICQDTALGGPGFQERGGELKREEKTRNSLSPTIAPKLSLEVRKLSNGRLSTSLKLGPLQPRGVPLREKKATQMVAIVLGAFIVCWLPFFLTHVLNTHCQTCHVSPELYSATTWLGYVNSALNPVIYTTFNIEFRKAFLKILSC
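Agonist mode: compounds and dopamine controls were applied to plated cells for 90 min at 37 degrees C after an overnight attachment at 1500 cells/well. Luminescent read-out followed 30 - 60 minutes at room temperature with DiscoveRx detection reagent.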
ATXN2 expr inh: ATXN2 expression inhibition. HEK-293 ATXN2-luciferase reporter, luminescence, 24 h. Potency, µM (series often up to 57 µM), for the others: top-dose activity change, negative = inhibition, most hits filed as inhibitors. 360,000 compounds, 0.72% hits; also: potency is read from the fitted curve at half-maximal effect; % is scaled to controls: 0 for no effect and ±100 for the full control effect; nearly all actives have a fitted effect of over 55% in size
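qHTS (up to 57 uM final) was run with 24 h compound exposure of reporter cells at 37 °C. Each well was multiplexed: SteadyGlo luminescence measured ATXN2-luciferase expression after a fluorogenic Gly-Phe-AFC viability readout (25 uM final).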
D3 antag: blocks the human D3 dopamine receptor; 360,000 compounds, 2.5% hits; max response, negative = inhibition, %; AID 652054; P35462; D3R cells, DiscoveRx beta-arrestin luminescence, antagonist mode; hits give low values; in the data active = max response below about -50%; inconclusive = no clear call, values can overlap the other calls; also: % is scaled to controls: 0 for no effect and ±100 for the full control effect
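Cells expressing the human receptor were seeded at 1500 cells/well, incubated overnight at 37 degrees C in 5% CO2, then exposed to library compounds with dopamine controls for 90 minutes at 37 degrees C before luminescent detection.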
IL1B secr inh: inhibitors of inflammasome signaling (IL-1 beta secretion) | THP-1 LPS/ATP IL-1B secretion, AlphaLISA, 16 h; hits give low values | 360,000 compounds, 4.7% hits | activity change, % at 57.5 µM; in the data active = activity change below about -50%; inconclusive = mostly about -30% to -49%; also: % is scaled to controls: 0 for no effect and ±100 for the full control effect
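Secreted IL-1B measured by AlphaLISA bead assay after 16 h compound exposure of THP-1 cells; compounds (final up to 57.5 uM) added 1 h before LPS (250 ng/mL) and ATP (1.25 mM) stimulation; lower signal means less secretion.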
* hit, by the source's call. Unless noted, calls follow the shape of the dose curve; as a rule, active = well fitted curve in the direction sought with a large enough effect; inconclusive = small, poorly fitted or top-dose-only effect, or another doubt; inactive = no such curve, though single readings can be large; an effect the other way counts as inactive or inconclusive.

How did COc1cc(C2CC(=O)Oc3c2c(=O)[nH]c2ccccc32)cc(OC)c1OC (stereo not drawn) do in these assays?
ATXN viability: inactive; D3 ag: 2; ATXN2 expr inh: 5%

What do the screens show for `CCCCN(C(=O)C1CC(=O)N(c2ccc3c(c2)OCCO3)C1)c1c(N)n(CCCC)c(=O)[nH]c1=O` (stereo not drawn)?
ATXN viability: inactive; a7 integrin act: -23%; D3 ag: -5; ATXN2 expr inh: 7%; D3 antag: 5; IL1B secr inh: -1

What do the screens show for `O=C(C[n+]1cc(-c2ccccc2)n2c1CCC2)N1c2ccccc2Sc2ccccc21`?
ATXN viability: inactive; a7 integrin act: -26%; D3 ag: -7; ATXN2 expr inh: -5%; D3 antag: -11; IL1B secr inh: inactive

What do the screens show for `CN(C)CCCN(C(=O)c1ccc2c(c1)CCCC2)c1nc2c(F)cccc2s1`?
ATXN viability: inconclusive; a7 integrin act: -53%; D3 ag: -23; ATXN2 expr inh: 2%; D3 antag: -14; IL1B secr inh: -62*

How did Cc1nc([N+](=O)[O-])c(Br)n1CC(=O)c1cccc([N+](=O)[O-])c1 do in these assays?
ATXN viability: inconclusive; a7 integrin act: -32%; D3 ag: 6; ATXN2 expr inh: inconclusive; D3 antag: -51*; IL1B secr inh: -98*

How did O=C1C=CC(c2c[nH]c3ccccc23)CC1 (stereo not drawn) do in these assays?
D3 ag: 0; ATXN2 expr inh: inconclusive; D3 antag: -19; IL1B secr inh: -108*

What do the screens show for `Clc1cccc(CNCCCSc2ncccn2)c1`?
ATXN viability: inactive; a7 integrin act: -9%; D3 ag: -24; ATXN2 expr inh: 6%; D3 antag: -52*; IL1B secr inh: -16

Results for O=c1[nH]nc(CNc2ccc(C(F)(F)F)cc2)c2ccccc12 ?
ATXN viability: inactive; a7 integrin act: 5%; D3 ag: 1; D3 antag: 2; IL1B secr inh: 27

Results for Cc1ccc(CNC(=O)c2ccc(N(C)S(=O)(=O)c3ccccc3)cc2)cc1 ?
ATXN viability: inactive; a7 integrin act: 12%; D3 ag: -17; ATXN2 expr inh: 3%; D3 antag: inconclusive; IL1B secr inh: -15

How did Cc1ccc(C(=O)Cn2nnc(-c3ccccc3-n3cnnn3)n2)cc1 do in these assays?
ATXN viability: inactive; a7 integrin act: -10%; D3 ag: 9; ATXN2 expr inh: 19%; D3 antag: 11; IL1B secr inh: -5

How did COc1cc(NC(=O)c2cc3cccc(OC)c3o2)cc(C(=O)Nc2cccc(C(F)(F)F)c2)c1 do in these assays?
ATXN viability: inconclusive; a7 integrin act: -26%; D3 ag: 46*; ATXN2 expr inh: inconclusive; D3 antag: 133; IL1B secr inh: 40

Results for O=S(=O)(c1ccccc1)c1nc(-c2ccccc2Cl)oc1NCCCN1CCOCC1 ?
ATXN viability: inactive; a7 integrin act: 12%; D3 ag: -17; ATXN2 expr inh: -5%; D3 antag: -71*; IL1B secr inh: -67*

Compound activity (PubChem)
